Sampled rows, rich in hits. Any-hit rate of the full collection: about 3.4%.
ADAM10 inh = inhibits human ADAM10; O14672; recombinant ADAM10, EDANS/DABCYL FRET peptide cleavage, 3 h; inhibition, % at 7 µM; 370,000 compounds, 0.62% hits;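 active = inhibition above a per-campaign cutoff equal to the mean of compounds falling between control-based bounds plus 3 SD, cut at about 20% in these data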;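 note: 0% = DMSO wells while the 100% control is not disclosed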
NRP1-CendR mod = modulators of CendR peptide binding to human neuropilin-1 | FAM-RPARPAR peptide binding to NRP-1, fluorescence polarization | inhibition, % at 25 µM | 360,000 compounds, 0.85% hits | AID 602438;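 active = inhibition or corrected inhibition above about 18%, plus a signal ratio from 0.5 to 1.5, limit read from the data, passing the limit was not always enough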
proKLK7 act = activates the human kallikrein-7 zymogen | purified proKLK7, EDANS-DABCYL substrate fluorescence; 100% is mature enzyme control, 0% vehicle | activation, % at 7 µM | P49862 | 370,000 compounds, 0.9% hits;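 active = activation above the mean of all tested compounds plus 3 SD, computed per campaign excluding outliers beyond control limits, cut at about 13% in these data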
Target sequence (P49862 whole entry, looked up): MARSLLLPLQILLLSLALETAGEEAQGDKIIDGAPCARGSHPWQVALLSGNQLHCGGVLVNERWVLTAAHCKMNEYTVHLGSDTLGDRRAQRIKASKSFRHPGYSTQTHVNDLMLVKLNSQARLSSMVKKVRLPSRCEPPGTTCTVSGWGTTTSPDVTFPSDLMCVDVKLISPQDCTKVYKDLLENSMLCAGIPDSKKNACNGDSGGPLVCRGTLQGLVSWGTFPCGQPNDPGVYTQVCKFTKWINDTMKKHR
HGIII-sPLA2 inh = Blocks human group III sPLA2 activity; Q9NZ20; 370,000 compounds, 0.56% hits; QFRET BODIPY PC-A2 liposome hydrolysis, fluorescence; inhibition, % at 12.2 µM;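 active = inhibition above mean plus 3 SD of compounds lying within the high and low control bounds, cut at about 19% in these data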;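 note: 0% = median of test compound wells and 100% = no enzyme DMSO wells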
ADAM17 inh = inhibits human ADAM17 | P78536 | recombinant ADAM17, EDANS/DABCYL FRET peptide cleavage | 370,000 compounds, 0.83% hits | inhibition, % at 6.95 µM;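 active = inhibition above the mean of compounds lying between control limits plus 3 SD, set per campaign, cut at about 8.5% in these data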;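 note: 0% = DMSO-only wells as the low control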
ADAM10 confirm = human ADAM10 inhibition, confirmation. shares compounds with ADAM10 inh. ADAM10 QFRET peptide cleavage, EDANS fluorescence. inhibition, % at 6.95 µM. 2,100 compounds, 1% hits;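 active = inhibition above about 20% chosen separately for each screening run, limit read from the data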;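 note: 0% = DMSO wells and 100% = marimastat wells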
ADAM17 counter = ADAM17 inhibition, counter-screen for ADAM10 exosite hits; 2,100 compounds, 0.5% hits; AID 743214; ADAM17 QFRET peptide cleavage, EDANS fluorescence; inhibition, % at 6.95 µM; shares compounds with ADAM10 inh;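 active = mean triplicate inhibition above the solvent-only control wells' mean plus 3 SD, cut at about 12% in these data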;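 note: 0% = DMSO wells and 100% = marimastat wells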
ADAM10 ctr = inhibits human ADAM10 in ADAM17 exosite counter-screen; shares compounds with ADAM17 inh; recombinant ADAM10, EDANS/DABCYL FRET peptide cleavage, 3 h; inhibition, % at 6.95 µM; 2,900 compounds, 47% hits; AID 743256;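 active = mean inhibition over the triplicate runs exceeds the activity threshold set in the earlier primary screen, cut at about 20% in these data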;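 note: 0% = DMSO wells and 100% = marimastat wells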
ADAM17 confirm = human ADAM17 inhibition, confirmation. shares compounds with ADAM17 inh. recombinant ADAM17, EDANS/DABCYL QFRET peptide cleavage. inhibition, % at 6.95 µM. 2,900 compounds, 65% hits. AID 743257;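 active = mean inhibition across replicates above the hit cutoff set in the primary screen, cut at about 8.5% in these data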;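 note: 0% = DMSO wells and 100% = marimastat wells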
Numbers without * were called inactive; · = no result shown.

SMILES	ADAM10 inh	NRP1-CendR mod	proKLK7 act	HGIII-sPLA2 inh	ADAM17 inh	ADAM10 confirm	ADAM17 counter	ADAM10 ctr	ADAM17 confirm
CCOc1cc(CNCCc2c[nH]c3ccccc23)cc(Cl)c1OCC	27*	-6	1	-9	14*	0	0	3	1
N#CC1c2ccccc2-n2nncc2CN1C(=O)c1ccc([N+](=O)[O-])o1 (stereo unspecified)	-1	·	0	1	0	·	·	·	·
CC(C)[C@H]1C(=O)N2CCC[C@H]2[C@]2(O)O[C@](NC(=O)[C@@H]3C=C4c5cccc6[nH]cc(c56)C[C@H]4N(C)C3)(C(C)C)C(=O)N12	·	-22	·	·	·	·	·	·	·
Cc1ccc(NP(=O)(Oc2ccccc2F)Oc2ccccc2F)cc1C	26*	4	1	-31	9.6*	8	2	23*	12*
COC(=O)C1=C(c2ccc(OC(F)(F)F)cc2)C[C@@H]2CC[C@H]1N2C(=O)NCc1cccc2ccccc12	30*	-3	0	-10	8.7*	·	·	21*	10*
O=C(Nc1ccccc1)N1Cc2cc(Br)ccc2-n2nncc2C1	-9	·	1	4	-2	·	·	·	·
CS(=O)(=O)N1Cc2cc(Br)ccc2-n2nncc2C1	4	·	0	3	2	·	·	·	·
Cc1ccccc1CCC[C@H](CC1CCCCC1)CN(C)C(=O)Oc1ccccc1	-3	·	0	6	-6	·	·	·	·
NP(=O)(OCC(F)(F)F)Oc1ccc(Cl)cc1 (stereo unspecified)	-3	4	0	2	1	·	·	·	·
COC(=O)C1=C(C(=O)OC)C2c3ccccc3C1c1ccccc12	12	-8	0	-8	11*	·	·	7	3
O=C(NCCN1CCC2(CC1)C(=O)NCN2c1ccccc1)c1cc(C(F)(F)F)ccc1C(F)(F)F	-1	·	1	1	-1	·	·	·	·
CCOC(=O)CNC(=O)N1Cc2cc(Br)ccc2-n2nncc2C1	-9	·	1	3	-3	·	·	·	·
CC(C)(C)OC(=O)NCCCCC(N)[P+](=O)O (stereo unspecified)	-1	·	0	-3	-5	·	·	·	·
C#C[C@]1(O)[C@H](O)CC2C3CC[C@H]4C[C@@H](O)CC[C@]4(C)C3CC[C@@]21C (stereo partly specified)	-9	8	0	10	-5	·	·	·	·
Cc1ccc(OCCOc2cccc(C=C3C(=O)NC(=O)NC3=O)c2)cc1	10	-14	0	14	9.2*	·	·	-2	-1
CC(C)C(NC(=O)OCc1ccccc1)P(=O)(Oc1ccccc1)Oc1ccccc1 (stereo unspecified)	1	·	0	-6	1	·	·	·	·
Cc1cc(OCC(=O)N2CCCN(C)CC2)ccc1Cl	4	2	0	-7	4	·	·	·	·
O=C1NCN(c2ccccc2)C12CCN(C(CCc1ccccc1)c1nnnn1C1CCCC1)CC2 (stereo unspecified)	8	11	0	0	8.8*	·	·	9	9.4*
COC(=O)C1=C(c2ccc(F)cc2OCc2ccccc2)C[C@@H]2CC[C@H]1N2C(=O)NCc1cccc(C(F)(F)F)c1	24*	2	-1	-3	16*	7	2	19	13*
CCOC(=O)c1c(C)n(Cc2ccccc2)c2ccc(OCC(O)Cn3nc(C)cc3C)cc12 (stereo unspecified)	33*	12	1	-37	12*	9	3	·	·
O=C(NCCN1CCC2(CC1)C(=O)NCN2c1ccccc1)c1ccc(Cl)c(Cl)c1	2	·	0	-2	-1	·	·	·	·
CN1C2(C)c3ccccc3C1(c1ccccc1)c1ccccc12	-2	·	1	-1	-3	·	·	·	·
O=C1C=CC(=O)C2C1C1(Cl)C(Cl)=C(Cl)C2(Cl)C1(Cl)Cl (stereo unspecified)	27*	26*	1	-16	9	7	3	·	·
COc1ccc(C(c2nnnn2Cc2ccccc2)N2CCC3(CC2)C(=O)NCN3c2ccccc2)cc1 (stereo unspecified)	11	1	0	-10	5	·	·	·	·
Cc1c(C(=O)c2cccc3ccccc23)c2cccc3c2n1[C@H](CN1CCOCC1)CO3	20*	2	0	-20	5	6	1	·	·
SMILES	ADAM10 inh	NRP1-CendR mod	proKLK7 act	HGIII-sPLA2 inh	ADAM17 inh	ADAM10 confirm	ADAM17 counter	ADAM10 ctr	ADAM17 confirm
CCOC(=O)C(O)(c1ccc(NC(=S)NC(=O)c2ccc(Cl)cc2Cl)c(C)c1)C(F)(F)F (stereo unspecified)	29*	-2	0	-1	15*	·	·	47*	23*
O=C(CNC(=O)OCc1ccccc1)Nc1ccc(Br)cc1C(=O)c1ccccc1	20*	2	0	-12	8	6	2	·	·
COC(=O)C(O)(c1ccc(NC(=S)NC(=O)c2ccc(Cl)cc2Cl)c(C)c1)C(F)(F)F (stereo unspecified)	23*	9	0	-8	11*	8	2	35*	18*
N#CCC[C@H]1CC[C@]2(CCCN(Cc3ccccn3)C2)O1	0	·	-1	2	1	·	·	·	·
C[C@]12CCC(=O)C=C1CC[C@@H]1C2CC[C@]2(C)C(=O)CCC12 (stereo partly specified)	-3	-6	1	5	9.9*	·	·	2	2
CN1OC[C@@H]2CN3C4(C[C@@H]21)c1ccccc1C3(c1ccccc1)c1ccccc14	-62	·	-1	8	-16	·	·	·	·
Nc1ccc(N2CCN(Cc3ccccc3Cl)CC2)c(Cl)c1	22*	1	0	12	3	3	1	·	·
CCC(c1nnnn1Cc1ccccc1)N1CCC2(CC1)C(=O)NCN2c1ccccc1 (stereo unspecified)	2	15	0	-8	10*	·	·	18	12*

Compound activity deposited in PubChem by several laboratories.
